Test results taken from publication PMC7862700, “An all-to-all approach to the identification of sequence-specific readers for epigenetic DNA modifications on cytosine”.

Columns and labels:
Assay in all cases: DAPPL (digital affinity profiling via proximity ligation, sequencing); 10 mM Tris-HCl pH 7.5, 50 mM NaCl, 1 mM DTT, 4% glycerol, room temperature, 30 min; GST-TFs on glutathione beads, 16-mer random dsDNA library, 0.1% formaldehyde crosslink after washing; high values mean tight binding
[1] = target: T1, FLI1 (Homo sapiens, UniProt Q01543 1-452); details: protein: recombinant; tags: N-terminal GST; dsDNA, one strand shown
T1 sequence: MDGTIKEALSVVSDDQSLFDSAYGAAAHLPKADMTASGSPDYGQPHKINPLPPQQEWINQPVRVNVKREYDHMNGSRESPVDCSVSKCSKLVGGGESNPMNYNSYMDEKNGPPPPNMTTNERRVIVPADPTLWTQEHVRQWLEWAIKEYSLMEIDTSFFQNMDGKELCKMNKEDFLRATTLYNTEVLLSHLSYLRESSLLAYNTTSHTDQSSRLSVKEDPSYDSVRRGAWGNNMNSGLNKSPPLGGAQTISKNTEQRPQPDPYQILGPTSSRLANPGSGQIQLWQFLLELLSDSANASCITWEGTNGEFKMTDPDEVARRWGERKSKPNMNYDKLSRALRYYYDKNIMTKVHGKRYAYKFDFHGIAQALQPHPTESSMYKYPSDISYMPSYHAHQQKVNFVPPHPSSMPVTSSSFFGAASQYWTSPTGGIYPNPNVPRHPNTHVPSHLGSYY
Outline: (§1)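 A tag-only sample was pooled with DNA-barcoded human transcription factors that had been expressed in yeast as GST fusions and captured on glutathione beads. The pools were incubated for 30 min at room temperature with 200 nmole of a random double-stranded 16-mer DNA library in Tris/NaCl/DTT/glycerol buffer, then washed, crosslinked with 0.1% formaldehyde, proximity-ligated (BsaI/T4 ligase, 1 h, 37 °C), PCR-amplified and sequenced on an Illumina NextSeq500. Binding signal is each hexamer's read frequency for a factor divided by its frequency for the tag-only sample.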

[2] = target: T2, ELK1 (Homo sapiens, UniProt P19419 1-428); details: protein: recombinant; tags: N-terminal GST; dsDNA, one strand shown
T2 sequence: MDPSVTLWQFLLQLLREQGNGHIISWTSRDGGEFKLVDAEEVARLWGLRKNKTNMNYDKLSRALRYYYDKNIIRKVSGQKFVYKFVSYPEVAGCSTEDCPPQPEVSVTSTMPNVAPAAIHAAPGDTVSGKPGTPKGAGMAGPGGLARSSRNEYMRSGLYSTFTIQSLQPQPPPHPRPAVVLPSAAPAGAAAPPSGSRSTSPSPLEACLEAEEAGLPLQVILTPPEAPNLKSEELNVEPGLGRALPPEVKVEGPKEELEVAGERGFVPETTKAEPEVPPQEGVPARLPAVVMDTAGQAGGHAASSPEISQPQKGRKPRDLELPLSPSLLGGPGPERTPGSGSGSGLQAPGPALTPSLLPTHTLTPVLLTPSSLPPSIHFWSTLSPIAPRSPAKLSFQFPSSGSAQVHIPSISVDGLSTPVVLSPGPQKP
Outline: as §1

[3] = target: T3, GABPA (Homo sapiens, UniProt Q06546 1-454); details: protein: recombinant; tags: N-terminal GST; dsDNA, one strand shown
T3 sequence: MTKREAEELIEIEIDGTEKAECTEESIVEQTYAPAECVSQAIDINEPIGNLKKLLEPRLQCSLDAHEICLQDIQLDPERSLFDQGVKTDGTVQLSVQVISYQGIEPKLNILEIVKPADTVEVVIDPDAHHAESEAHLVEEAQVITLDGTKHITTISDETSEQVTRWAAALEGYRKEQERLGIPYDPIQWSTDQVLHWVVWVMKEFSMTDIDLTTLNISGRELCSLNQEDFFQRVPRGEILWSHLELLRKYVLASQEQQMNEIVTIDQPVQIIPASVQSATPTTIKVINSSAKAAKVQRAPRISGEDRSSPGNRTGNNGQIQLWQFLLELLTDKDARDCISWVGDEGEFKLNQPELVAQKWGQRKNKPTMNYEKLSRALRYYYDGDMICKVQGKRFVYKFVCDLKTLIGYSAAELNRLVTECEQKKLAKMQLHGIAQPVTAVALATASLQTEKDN
Outline: as §1

[4] = target: T4, ERG (Homo sapiens, UniProt P11308 1-479); details: protein: recombinant; tags: N-terminal GST; dsDNA, one strand shown
T4 sequence: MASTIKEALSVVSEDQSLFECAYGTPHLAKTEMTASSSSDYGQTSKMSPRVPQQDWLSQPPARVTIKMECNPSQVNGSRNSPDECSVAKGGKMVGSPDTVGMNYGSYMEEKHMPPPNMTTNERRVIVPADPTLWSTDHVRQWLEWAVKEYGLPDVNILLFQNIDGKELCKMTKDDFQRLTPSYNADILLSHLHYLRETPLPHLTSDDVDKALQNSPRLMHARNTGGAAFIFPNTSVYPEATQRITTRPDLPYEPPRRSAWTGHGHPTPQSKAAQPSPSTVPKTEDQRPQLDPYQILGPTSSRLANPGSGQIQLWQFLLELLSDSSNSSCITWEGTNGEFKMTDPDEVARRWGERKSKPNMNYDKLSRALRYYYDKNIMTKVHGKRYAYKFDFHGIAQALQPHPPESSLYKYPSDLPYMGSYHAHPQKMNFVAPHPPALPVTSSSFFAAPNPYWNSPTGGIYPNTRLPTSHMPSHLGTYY
Outline: as §1

[5] = target: ELF1 (Homo sapiens, UniProt P32519 1-619); details: protein: recombinant; tags: N-terminal GST; dsDNA, one strand shown
Outline: as §1

[6] = target: T5, EHF (Homo sapiens, UniProt Q9NZC4 1-300); details: protein: recombinant; tags: N-terminal GST; dsDNA, one strand shown
T5 sequence: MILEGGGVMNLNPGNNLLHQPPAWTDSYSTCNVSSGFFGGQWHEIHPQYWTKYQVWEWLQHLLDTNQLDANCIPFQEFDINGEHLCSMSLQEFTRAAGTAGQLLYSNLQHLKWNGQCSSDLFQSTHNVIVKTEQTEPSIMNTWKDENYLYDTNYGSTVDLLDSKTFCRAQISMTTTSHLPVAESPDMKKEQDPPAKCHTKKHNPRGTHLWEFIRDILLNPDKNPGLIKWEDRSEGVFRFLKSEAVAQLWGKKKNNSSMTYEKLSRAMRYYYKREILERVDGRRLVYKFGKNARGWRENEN
Outline: as §1

[7] = target: SPI1 (Homo sapiens, UniProt P17947 1-270); details: protein: recombinant; tags: N-terminal GST; dsDNA, one strand shown
Outline: as §1

[8] = target: SPIB (Homo sapiens, UniProt Q01892 1-262); details: protein: recombinant; tags: N-terminal GST; dsDNA, one strand shown
Outline: as §1

[9] = target: T6, ELK3 (Homo sapiens, UniProt P41970 1-407); details: protein: recombinant; tags: N-terminal GST; dsDNA, one strand shown
T6 sequence: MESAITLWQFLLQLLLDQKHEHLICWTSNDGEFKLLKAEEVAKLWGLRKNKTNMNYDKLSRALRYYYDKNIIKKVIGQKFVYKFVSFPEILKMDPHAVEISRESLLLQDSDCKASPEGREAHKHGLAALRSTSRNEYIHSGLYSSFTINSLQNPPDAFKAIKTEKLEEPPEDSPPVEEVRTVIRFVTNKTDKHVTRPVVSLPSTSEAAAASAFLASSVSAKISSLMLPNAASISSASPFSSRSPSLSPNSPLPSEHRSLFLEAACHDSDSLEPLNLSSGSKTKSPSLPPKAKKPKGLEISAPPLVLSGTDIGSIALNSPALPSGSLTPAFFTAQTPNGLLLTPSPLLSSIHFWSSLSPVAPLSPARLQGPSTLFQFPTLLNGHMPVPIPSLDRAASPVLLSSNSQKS
Outline: as §1

[10] = target: T7, FEV (Homo sapiens, UniProt Q99581 1-238); details: protein: recombinant; tags: N-terminal GST; dsDNA, one strand shown
T7 sequence: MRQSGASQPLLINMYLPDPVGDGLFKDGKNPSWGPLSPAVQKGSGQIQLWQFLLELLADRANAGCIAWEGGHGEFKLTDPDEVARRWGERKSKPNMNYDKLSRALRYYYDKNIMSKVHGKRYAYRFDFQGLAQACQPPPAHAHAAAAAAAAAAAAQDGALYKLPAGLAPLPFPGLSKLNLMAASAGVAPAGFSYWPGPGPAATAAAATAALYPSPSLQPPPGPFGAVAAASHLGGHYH
Outline: as §1

[11] = target: ETV5 (Homo sapiens, UniProt P41161 1-510); details: protein: recombinant; tags: N-terminal GST; dsDNA, one strand shown
Outline: as §1

[12] = target: HSF1 (Homo sapiens, UniProt Q00613 1-529); details: protein: recombinant; tags: N-terminal GST; chain copies: 3; dsDNA, one strand shown
Outline: as §1

[13] = target: T8, SPIC (Homo sapiens, UniProt Q8N5J4 1-248); details: protein: recombinant; tags: N-terminal GST; dsDNA, one strand shown
T8 sequence: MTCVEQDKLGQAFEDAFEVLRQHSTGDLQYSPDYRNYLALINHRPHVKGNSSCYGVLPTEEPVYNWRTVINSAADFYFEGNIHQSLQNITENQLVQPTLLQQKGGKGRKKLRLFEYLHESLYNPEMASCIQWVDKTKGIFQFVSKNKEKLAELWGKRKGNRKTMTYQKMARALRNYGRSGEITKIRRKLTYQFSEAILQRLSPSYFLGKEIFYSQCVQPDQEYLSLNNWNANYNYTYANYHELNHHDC
Outline: as §1

[14] = target: ELF4 (Homo sapiens, UniProt Q99607 1-663); details: protein: recombinant; tags: N-terminal GST; dsDNA, one strand shown
Outline: as §1

[15] = target: T9, ELK4 (Homo sapiens, UniProt P28324-2 1-405); details: protein: recombinant; tags: N-terminal GST; dsDNA, one strand shown
T9 sequence: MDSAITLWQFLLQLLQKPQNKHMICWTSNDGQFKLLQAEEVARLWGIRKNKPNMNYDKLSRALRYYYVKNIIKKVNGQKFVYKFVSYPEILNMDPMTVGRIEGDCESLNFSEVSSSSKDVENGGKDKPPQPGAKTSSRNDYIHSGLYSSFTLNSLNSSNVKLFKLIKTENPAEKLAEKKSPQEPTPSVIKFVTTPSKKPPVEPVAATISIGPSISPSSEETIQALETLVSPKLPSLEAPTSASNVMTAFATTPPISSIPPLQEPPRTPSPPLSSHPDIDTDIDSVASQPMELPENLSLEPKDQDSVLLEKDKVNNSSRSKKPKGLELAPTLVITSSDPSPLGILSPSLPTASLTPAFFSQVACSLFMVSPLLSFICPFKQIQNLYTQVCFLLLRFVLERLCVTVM
Outline: as §1

[16] = target: T10, ETV2 (Homo sapiens, UniProt O00321 1-342); details: protein: recombinant; tags: N-terminal GST; dsDNA, one strand shown
T10 sequence: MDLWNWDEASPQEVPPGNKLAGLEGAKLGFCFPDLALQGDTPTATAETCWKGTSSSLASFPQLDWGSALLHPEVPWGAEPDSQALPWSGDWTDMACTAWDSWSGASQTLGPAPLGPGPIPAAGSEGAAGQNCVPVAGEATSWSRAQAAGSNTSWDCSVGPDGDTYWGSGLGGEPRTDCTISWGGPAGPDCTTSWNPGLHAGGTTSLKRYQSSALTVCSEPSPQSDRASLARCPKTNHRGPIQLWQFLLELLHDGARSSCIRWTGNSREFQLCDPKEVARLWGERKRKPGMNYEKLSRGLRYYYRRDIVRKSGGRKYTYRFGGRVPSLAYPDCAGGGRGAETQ
Outline: as §1

[17] = target: T11, ELF3 (Homo sapiens, UniProt P78545 1-371); details: protein: recombinant; tags: N-terminal GST; dsDNA, one strand shown
T11 sequence: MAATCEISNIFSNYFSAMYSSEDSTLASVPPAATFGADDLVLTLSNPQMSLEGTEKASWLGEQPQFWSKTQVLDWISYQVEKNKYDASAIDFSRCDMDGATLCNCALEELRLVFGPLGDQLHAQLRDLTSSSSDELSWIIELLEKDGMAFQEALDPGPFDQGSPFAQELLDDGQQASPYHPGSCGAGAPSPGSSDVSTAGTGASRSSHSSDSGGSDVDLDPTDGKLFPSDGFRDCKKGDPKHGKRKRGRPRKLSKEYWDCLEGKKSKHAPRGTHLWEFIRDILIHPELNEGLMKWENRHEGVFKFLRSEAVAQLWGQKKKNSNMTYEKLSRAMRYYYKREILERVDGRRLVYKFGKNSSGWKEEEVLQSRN
Outline: as §1

[18] = target: CRX (Homo sapiens, UniProt O43186 1-299); details: protein: recombinant; tags: N-terminal GST; dsDNA, one strand shown
Outline: as §1

[19] = target: ETV1 (Homo sapiens, UniProt P50549 1-477); details: protein: recombinant; tags: N-terminal GST; dsDNA, one strand shown
Outline: as §1

Sequence of ELF1 (P32519 whole entry): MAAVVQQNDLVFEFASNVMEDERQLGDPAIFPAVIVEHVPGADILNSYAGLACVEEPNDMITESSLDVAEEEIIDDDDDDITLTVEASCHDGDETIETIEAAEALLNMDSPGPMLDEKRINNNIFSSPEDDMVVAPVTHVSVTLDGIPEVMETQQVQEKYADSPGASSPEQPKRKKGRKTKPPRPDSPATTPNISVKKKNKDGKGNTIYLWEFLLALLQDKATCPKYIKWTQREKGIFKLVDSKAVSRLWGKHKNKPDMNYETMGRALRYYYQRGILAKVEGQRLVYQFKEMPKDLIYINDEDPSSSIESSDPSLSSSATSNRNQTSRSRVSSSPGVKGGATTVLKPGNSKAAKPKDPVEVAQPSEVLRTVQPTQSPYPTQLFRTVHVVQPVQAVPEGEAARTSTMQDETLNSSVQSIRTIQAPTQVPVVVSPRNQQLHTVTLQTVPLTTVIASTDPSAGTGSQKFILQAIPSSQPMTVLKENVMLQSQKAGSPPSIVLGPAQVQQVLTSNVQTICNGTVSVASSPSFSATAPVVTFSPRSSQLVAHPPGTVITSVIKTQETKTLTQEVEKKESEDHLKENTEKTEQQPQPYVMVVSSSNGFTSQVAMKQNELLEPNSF
Sequence of ELF4 (Q99607 whole entry): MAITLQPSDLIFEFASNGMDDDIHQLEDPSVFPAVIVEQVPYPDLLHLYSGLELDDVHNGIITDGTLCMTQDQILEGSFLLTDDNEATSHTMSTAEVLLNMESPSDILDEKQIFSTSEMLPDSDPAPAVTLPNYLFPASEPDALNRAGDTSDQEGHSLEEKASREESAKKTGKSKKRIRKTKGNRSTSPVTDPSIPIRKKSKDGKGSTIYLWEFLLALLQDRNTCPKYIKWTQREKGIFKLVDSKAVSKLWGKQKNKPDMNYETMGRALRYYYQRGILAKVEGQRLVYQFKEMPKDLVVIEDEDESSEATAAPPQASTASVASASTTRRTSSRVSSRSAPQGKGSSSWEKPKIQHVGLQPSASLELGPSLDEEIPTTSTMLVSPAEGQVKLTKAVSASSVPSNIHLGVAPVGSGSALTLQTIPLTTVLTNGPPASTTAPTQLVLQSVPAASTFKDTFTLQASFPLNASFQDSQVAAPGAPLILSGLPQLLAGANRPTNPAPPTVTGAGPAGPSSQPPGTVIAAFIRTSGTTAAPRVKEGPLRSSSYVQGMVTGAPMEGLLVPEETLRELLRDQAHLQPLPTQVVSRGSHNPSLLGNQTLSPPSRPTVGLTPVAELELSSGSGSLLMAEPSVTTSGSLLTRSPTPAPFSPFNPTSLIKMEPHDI
Sequence of HSF1 (Q00613 whole entry): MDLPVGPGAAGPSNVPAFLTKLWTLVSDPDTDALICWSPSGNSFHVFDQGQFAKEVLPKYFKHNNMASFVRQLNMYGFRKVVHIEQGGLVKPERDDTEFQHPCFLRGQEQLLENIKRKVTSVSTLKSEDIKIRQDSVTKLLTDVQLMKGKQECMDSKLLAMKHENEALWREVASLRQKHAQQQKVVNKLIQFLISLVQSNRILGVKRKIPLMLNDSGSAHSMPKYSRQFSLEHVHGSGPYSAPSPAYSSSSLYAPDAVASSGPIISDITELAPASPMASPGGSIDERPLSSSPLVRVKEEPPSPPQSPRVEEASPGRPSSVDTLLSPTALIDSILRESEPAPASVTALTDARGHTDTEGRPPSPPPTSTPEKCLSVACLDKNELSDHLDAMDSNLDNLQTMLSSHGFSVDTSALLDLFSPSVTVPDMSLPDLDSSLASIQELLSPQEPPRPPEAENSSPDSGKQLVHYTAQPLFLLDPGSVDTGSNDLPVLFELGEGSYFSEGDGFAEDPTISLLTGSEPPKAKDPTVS
Sequence of ETV1 (P50549 whole entry): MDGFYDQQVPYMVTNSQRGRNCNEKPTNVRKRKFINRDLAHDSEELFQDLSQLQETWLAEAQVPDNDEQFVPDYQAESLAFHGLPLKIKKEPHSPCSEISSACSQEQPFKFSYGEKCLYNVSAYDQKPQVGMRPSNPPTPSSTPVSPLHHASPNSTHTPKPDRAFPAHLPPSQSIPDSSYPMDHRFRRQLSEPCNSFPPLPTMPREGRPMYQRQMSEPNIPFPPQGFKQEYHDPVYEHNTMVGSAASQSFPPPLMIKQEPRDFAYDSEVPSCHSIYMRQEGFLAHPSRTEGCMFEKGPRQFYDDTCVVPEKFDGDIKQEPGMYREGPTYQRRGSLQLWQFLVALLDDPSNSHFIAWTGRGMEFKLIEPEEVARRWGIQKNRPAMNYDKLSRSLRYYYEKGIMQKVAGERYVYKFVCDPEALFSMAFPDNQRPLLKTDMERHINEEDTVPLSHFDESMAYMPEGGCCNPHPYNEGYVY
Sequence of SPIB (Q01892 whole entry): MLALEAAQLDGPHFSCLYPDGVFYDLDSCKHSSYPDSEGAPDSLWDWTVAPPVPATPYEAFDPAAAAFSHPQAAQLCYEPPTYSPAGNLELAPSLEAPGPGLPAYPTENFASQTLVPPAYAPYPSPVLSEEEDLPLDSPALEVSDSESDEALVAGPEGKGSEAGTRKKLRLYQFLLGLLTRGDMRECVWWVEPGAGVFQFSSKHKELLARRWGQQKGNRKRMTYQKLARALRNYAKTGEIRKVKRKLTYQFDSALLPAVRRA
Sequence of ETV5 (P41161 whole entry): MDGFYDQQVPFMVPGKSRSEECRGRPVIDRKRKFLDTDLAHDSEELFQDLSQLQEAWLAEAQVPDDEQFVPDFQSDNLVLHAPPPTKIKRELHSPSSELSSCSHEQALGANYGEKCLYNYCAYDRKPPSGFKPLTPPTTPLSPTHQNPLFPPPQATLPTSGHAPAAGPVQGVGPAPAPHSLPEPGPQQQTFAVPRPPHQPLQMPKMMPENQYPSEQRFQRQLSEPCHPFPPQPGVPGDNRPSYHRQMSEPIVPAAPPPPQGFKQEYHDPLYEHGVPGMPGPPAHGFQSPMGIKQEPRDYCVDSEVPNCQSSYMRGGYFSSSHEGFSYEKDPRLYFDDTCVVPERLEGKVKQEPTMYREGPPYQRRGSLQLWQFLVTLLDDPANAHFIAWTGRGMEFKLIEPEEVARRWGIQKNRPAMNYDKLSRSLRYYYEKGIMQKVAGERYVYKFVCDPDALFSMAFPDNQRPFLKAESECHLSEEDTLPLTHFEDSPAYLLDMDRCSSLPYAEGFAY
Sequence of CRX (O43186 whole entry): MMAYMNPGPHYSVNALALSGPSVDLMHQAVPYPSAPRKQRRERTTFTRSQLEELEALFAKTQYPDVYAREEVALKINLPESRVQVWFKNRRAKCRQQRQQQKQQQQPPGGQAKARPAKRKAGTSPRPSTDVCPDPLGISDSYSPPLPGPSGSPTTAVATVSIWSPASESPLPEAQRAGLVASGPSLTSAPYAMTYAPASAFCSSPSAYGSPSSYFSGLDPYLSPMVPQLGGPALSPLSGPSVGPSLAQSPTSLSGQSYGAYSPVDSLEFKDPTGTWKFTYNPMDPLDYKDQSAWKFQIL

ATCATG
binding signal [1]: 1.21 fold enrichment (6-mer frequency, TF over GST control) | binding signal [2]: 1.15 fold enrichment (6-mer frequency, TF over GST control) | binding signal [3]: 1.22 fold enrichment (6-mer frequency, TF over GST control) | binding signal [4]: 1.1 fold enrichment (6-mer frequency, TF over GST control) | binding signal [5]: 1.17 fold enrichment (6-mer frequency, TF over GST control) | binding signal [6]: 1.19 fold enrichment (6-mer frequency, TF over GST control) | binding signal [7]: 1.06 fold enrichment (6-mer frequency, TF over GST control) | binding signal [8]: 1.14 fold enrichment (6-mer frequency, TF over GST control) | binding signal [9]: 1.15 fold enrichment (6-mer frequency, TF over GST control) | binding signal [10]: 1.13 fold enrichment (6-mer frequency, TF over GST control) | binding signal [11]: 1.09 fold enrichment (6-mer frequency, TF over GST control) | binding signal [12]: 1.09 fold enrichment (6-mer frequency, TF over GST control) | binding signal [13]: 1.09 fold enrichment (6-mer frequency, TF over GST control) | binding signal [14]: 1.09 fold enrichment (6-mer frequency, TF over GST control) | binding signal [15]: 1.14 fold enrichment (6-mer frequency, TF over GST control) | binding signal [16]: 1.18 fold enrichment (6-mer frequency, TF over GST control) | binding signal [17]: 1.25 fold enrichment (6-mer frequency, TF over GST control) | binding signal [18]: 1.21 fold enrichment (6-mer frequency, TF over GST control) | binding signal [19]: 1.19 fold enrichment (6-mer frequency, TF over GST control)
